According to PubChem BioAssay (NCI):
Compounds without any hit were thinned out: in the full panel of roughly 83,000, 20% have a hit.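 Treatment: one concentration, 48 hours, 96-well format. Scoring: percent growth, with anything below 10 considered active.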 The source made the active and inactive calls.

Assays:
Assay in all cases: NCI-60 one-dose screen, 48 h (100 = growth as untreated, 0 = no growth, -100 = all killed)
Conditions in all cases: 10 µM
[1] = tested on: NCI-H23 lung
[2] = tested on: NCI-H226 lung
[3] = tested on: NCI-H322M lung
[4] = tested on: HOP-62 NSCLC
[5] = tested on: NCI-H460 lung
[6] = tested on: HOP-92 NSCLC
[7] = tested on: NCI-H522 lung
[8] = tested on: A549/ATCC NSCLC
[9] = tested on: 786-0 renal
[10] = tested on: COLO 205 colon
[11] = tested on: DU-145 prostate
[12] = tested on: K-562 leukemia
[13] = tested on: MALME-3M melanoma
[14] = tested on: MDA-MB-231 breast
[15] = tested on: RXF 393 renal
[16] = tested on: SF-268 CNS
[17] = tested on: SF-295 CNS
[18] = tested on: SF-539 CNS
[19] = tested on: UACC-257 melanoma
[20] = tested on: M14 melanoma

Measured: growth

O=[N+]([O-])c1ccc(N(CCO)CCO)c2c1no[n+]2[O-]
active: [2] 0.462% | [3] -16% | [4] -34.1% | [5] -26.2% | [6] -35.5% | [7] -62% | [8] 4% | [9] -31.5% | [10] -93.3% | [11] -44.5% | [12] -55.9% | [13] -38.2% | [14] -12% | [15] -21.4% | [16] -17.6% | [17] -23.2% | [18] -59.8% | [20] -32.4%
inactive: [1] 10.1% | [19] 12.1%

[O-][n+]1ccccc1S
inactive: [1] 73.5% | [2] 95.8% | [3] 64.1% | [4] 58% | [6] 97.1% | [8] 30.4% | [9] 46.3% | [11] 32.3% | [12] 31.2% | [13] 110% | [14] 58.7% | [15] 46.9% | [16] 70.7% | [17] 44.4% | [18] 67.6% | [19] 23.9%
active: [5] 8.67% | [7] -34.7%

O=C(CBr)Nc1ccccc1
inactive: [1] 93.1% | [2] 98.4% | [3] 97.9% | [4] 109% | [5] 107% | [6] 101% | [8] 98.5% | [9] 102% | [10] 116% | [11] 102% | [12] 39.4% | [13] 54.7% | [14] 95.3% | [15] 107% | [16] 90.1% | [17] 103% | [18] 106% | [19] 99.5% | [20] 84.4%
active: [7] -84%

O=C1CCC(=O)N1SC(Cl)(Cl)Cl
inactive: [1] 108% | [2] 101% | [3] 106% | [4] 113% | [5] 108% | [6] 105% | [7] 80.4% | [8] 107% | [9] 106% | [11] 120% | [12] 95.3% | [13] 118% | [14] 113% | [15] 108% | [16] 109% | [17] 117% | [18] 109% | [19] 110% | [20] 108%

O=C(CCl)Nc1ccc(Cl)cc1
active: [7] -96.3%
inactive: [1] 28.4% | [2] 50.7% | [3] 78.3% | [4] 75.1% | [5] 99.8% | [6] 57.8% | [8] 85.1% | [9] 44.7% | [11] 76.1% | [12] 19.4% | [13] 28% | [14] 46.7% | [15] 35.2% | [16] 41.9% | [17] 68.8% | [18] 105% | [19] 69.9% | [20] 47.1%

CN(CCCl)c1ccc(/C=C/C2=[N+](C)c3ccccc3C2(C)C)cc1
active: [1] 9.42%
inactive: [2] 46.6% | [3] 46.7% | [4] 41.1% | [5] 17.7% | [6] 31.1% | [7] 30.4% | [8] 31.8% | [9] 57.6% | [11] 28.9% | [12] 26.9% | [13] 23.5% | [14] 21.1% | [15] 82.3% | [16] 31.8% | [17] 45.5% | [18] 14.4% | [19] 30.8% | [20] 37.4%

CCOP(=O)(OCC)/C(C#N)=C/c1ccc(Br)cc1
inactive: [1] 92.9% | [2] 96.2% | [3] 105% | [4] 89.7% | [5] 104% | [6] 69.6% | [7] 89.7% | [8] 102% | [9] 104% | [10] 109% | [11] 107% | [13] 107% | [14] 106% | [16] 95.2% | [17] 106% | [18] 95.9% | [19] 93.7% | [20] 98.4%

COc1ccccc1[As]=[As]c1ccccc1OC (stereo unspecified)
active: [1] -86.8% | [2] -93.5% | [3] -80.8% | [4] -94.8% | [5] -42.6% | [6] -85.1% | [7] -80.6% | [8] -88.1% | [9] -94.7% | [11] -89.9% | [12] 8.02% | [13] -72.8% | [14] -83.2% | [15] -99.5% | [16] -82.9% | [17] -86.4% | [18] -91.4% | [19] -95.5% | [20] -81.4%

[Cl][Sn]([c]1ccccc1)([c]1ccccc1)[c]1ccccc1
active: [1] -71.6% | [2] -62% | [3] -89.5% | [4] -88.4% | [5] -66% | [6] -85.6% | [7] -82.2% | [8] -93.6% | [9] -93.4% | [10] -92.5% | [11] -84.3% | [12] 0.0368% | [13] -64% | [15] -81.5% | [16] -79.2% | [17] -62.1% | [18] -89.5% | [19] -93.9% | [20] -76%

Cc1cc(C(C)(C)c2ccc(O)c(C)c2)ccc1O
inactive: [1] 97.4% | [2] 107% | [3] 93.4% | [4] 97.4% | [5] 110% | [6] 110% | [7] 83.8% | [8] 75.7% | [9] 102% | [11] 107% | [12] 80.8% | [13] 88.4% | [14] 80.5% | [15] 93.5% | [16] 90.3% | [17] 104% | [18] 92.2% | [19] 81.7% | [20] 106%

CC12OOC(c3ccccc31)c1c2ccc2ccccc12 (stereo unspecified)
inactive: [1] 32.7% | [2] 86.7% | [3] 76.8% | [4] 73.3% | [8] 65.4% | [9] 66.1% | [14] 49.7% | [15] 67.3% | [16] 43.1% | [17] 82.5% | [18] 83%
active: [5] -63.2% | [6] -61.9% | [7] -91.2% | [11] -95.3% | [12] -82.8% | [13] -88.4% | [19] -17% | [20] -7.71%

O=[N+]([O-])c1ccc(N2CCOCC2)c2c1no[n+]2[O-]
active: [4] 8.11% | [5] 6.53% | [6] -31.9% | [7] -70.5% | [9] -12.8% | [11] 6.63% | [12] -29.6% | [13] -12.6% | [15] -31.4% | [16] 4.58% | [18] -22.3% | [20] 0.168%
inactive: [1] 13.1% | [2] 35.7% | [3] 28.1% | [8] 21.4% | [14] 34.3% | [17] 20.5% | [19] 41%

CC[C@@]1(O)C[C@H](OC2CC(N(C)C)C(O)C(C)O2)c2c(cc3c(c2O)C(=O)c2c(O)ccc(O)c2C3=O)[C@H]1C(=O)OC (stereo partly specified)
active: [1] -79.6% | [2] -62.3% | [3] -78.6% | [4] -69.6% | [5] -64% | [6] -68.9% | [7] -70.1% | [8] -84.8% | [9] -97.5% | [11] -77.8% | [12] -73.7% | [13] -87.4% | [14] -70.9% | [15] -66.3% | [16] -61% | [17] -81.5% | [18] -88.5% | [19] -67.7% | [20] -93.1%

O=[N+]([O-])c1ccc(Br)c([N+](=O)[O-])c1
inactive: [1] 108% | [2] 101% | [3] 115% | [4] 115% | [5] 94.8% | [6] 109% | [8] 104% | [9] 108% | [11] 93.4% | [12] 34.6% | [13] 68.6% | [14] 88.9% | [15] 102% | [16] 96.8% | [17] 108% | [18] 98.7% | [19] 74.3% | [20] 79.9%
active: [7] -28.5%
